Assay results as given in the supplement of paper PMC10849652.
About 8,800 targets were measured; listed, in parts, are those with a hit and a random draw of the rest. About 0.5% of all pairs of compound and target were hits. Values without a mark were called inactive.

Legend:
Experiment in all cases: log2 fold change, soluble protein after heating vs DMSO (PISA); higher = thermal stabilisation; K562 lysate, 10 uM; active = over 0.2 and 3.5 SD of the protein, either way, in both replicates (recomputed)
lapatinib = compound: CS(=O)(=O)CCNCc1ccc(-c2ccc3ncnc(Nc4ccc(OCc5cccc(F)c5)c(Cl)c4)c3c2)o1 [lapatinib]
Summary of the method: (§1)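 A 30 min treatment with 10 μM compound was applied to crude K562 extract at 1 mg/mL protein in PBS pH 7.4 with 1 mM MgCl2. Heating for 3 min spanned 48°C-58°C, after which aliquots were pooled, adjusted to 0.5% NP-40 at 4°C and spun at 21,000xg for 90 min. TMTpro 16plex LC-MS/MS of the supernatant, with channel sums equalised, gave values recorded as log-two fold change in thermal stability against solvent controls, from duplicates.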

pictilisib = compound: CS(=O)(=O)N1CCN(Cc2cc3nc(-c4cccc5[nH]ncc45)nc(N4CCOCC4)c3s2)CC1 [pictilisib]
Summary of the method: as §1

crizotinib = compound: C[C@@H](Oc1cc(-c2cnn(C3CCNCC3)c2)cnc1N)c1c(Cl)ccc(F)c1Cl [crizotinib]
Summary of the method: as §1

[1] = compound: C[C@H](C1=CC=C(C=C1)C(=O)NC2=C3C=CNC3=NC=C2)N
Summary of the method: as §1

duvelisib = compound: C[C@H](Nc1ncnc2nc[nH]c12)c1cc2cccc(Cl)c2c(=O)n1-c1ccccc1 [duvelisib]
Summary of the method: as §1

gandotinib = compound: Cc1cc(Nc2cc(CN3CCOCC3)c3nc(C)c(Cc4ccc(Cl)cc4F)n3n2)n[nH]1 [gandotinib]
Summary of the method: as §1

tozasertib = compound: Cc1cc(Nc2cc(N3CCN(C)CC3)nc(Sc3ccc(NC(=O)C4CC4)cc3)n2)n[nH]1 [tozasertib]
Summary of the method: as §1

doramapimod = compound: Cc1ccc(-n2nc(C(C)(C)C)cc2NC(=O)Nc2ccc(OCCN3CCOCC3)c3ccccc23)cc1 [doramapimod]
Summary of the method: as §1

bafetinib = compound: Cc1ccc(NC(=O)c2ccc(CN3CC[C@H](N(C)C)C3)c(C(F)(F)F)c2)cc1Nc1nccc(-c2cncnc2)n1 [bafetinib]
Summary of the method: as §1

[2] = compound: Cc1cccc(CC(=O)N2CCc3c2ccc(-c2cn(C)c4ncnc(N)c24)c3F)n1
Summary of the method: as §1

nilotinib = compound: Cc1cn(-c2cc(NC(=O)c3ccc(C)c(Nc4nccc(-c5cccnc5)n4)c3)cc(C(F)(F)F)c2)cn1 [nilotinib]
Summary of the method: as §1

[3] = compound: Cc1nc(Nc2n[nH]c3c2CN(C(=O)N[C@H](CN(C)C)c2ccccc2)C3(C)C)c2sccc2n1
Summary of the method: as §1

dasatinib = compound: Cc1nc(Nc2ncc(C(=O)Nc3c(C)cccc3Cl)s2)cc(N2CCN(CCO)CC2)n1 [dasatinib]
Summary of the method: as §1

[4] = compound: Cc1ncc(-c2ccnc(Nc3ccc(S(C)(=O)=O)cc3)n2)n1C(C)C
Summary of the method: as §1

[5] = compound: Cn1cc(-c2ccc3c(c2)CCN3C(=O)Cc2cccc(C(F)(F)F)c2)c2c(N)ncnc21
Summary of the method: as §1

quisinostat = compound: Cn1cc(CNCC2CCN(c3ncc(C(=O)NO)cn3)CC2)c2ccccc21 [quisinostat]
Summary of the method: as §1

tipifarnib = compound: Cn1cncc1[C@@](N)(c1ccc(Cl)cc1)c1ccc2c(c1)c(-c1cccc(Cl)c1)cc(=O)n2C [tipifarnib]
Summary of the method: as §1

[6] = compound: NC(=O)Nc1cc(-c2cccc(F)c2)sc1C(=O)N[C@H]1CCCNC1
Summary of the method: as §1

[7] = compound: NC(=O)c1cnc(N[C@@H]2CCCC[C@@H]2N)nc1Nc1cccc(-n2nccn2)c1
Summary of the method: as §1

[8] = compound: NC1(c2ccc(-c3nc4ccn5c(=O)[nH]nc5c4cc3-c3ccccc3)cc2)CCC1
Summary of the method: as §1

UniProt Q6NUQ1, sequence (Q6NUQ1 whole entry, looked up): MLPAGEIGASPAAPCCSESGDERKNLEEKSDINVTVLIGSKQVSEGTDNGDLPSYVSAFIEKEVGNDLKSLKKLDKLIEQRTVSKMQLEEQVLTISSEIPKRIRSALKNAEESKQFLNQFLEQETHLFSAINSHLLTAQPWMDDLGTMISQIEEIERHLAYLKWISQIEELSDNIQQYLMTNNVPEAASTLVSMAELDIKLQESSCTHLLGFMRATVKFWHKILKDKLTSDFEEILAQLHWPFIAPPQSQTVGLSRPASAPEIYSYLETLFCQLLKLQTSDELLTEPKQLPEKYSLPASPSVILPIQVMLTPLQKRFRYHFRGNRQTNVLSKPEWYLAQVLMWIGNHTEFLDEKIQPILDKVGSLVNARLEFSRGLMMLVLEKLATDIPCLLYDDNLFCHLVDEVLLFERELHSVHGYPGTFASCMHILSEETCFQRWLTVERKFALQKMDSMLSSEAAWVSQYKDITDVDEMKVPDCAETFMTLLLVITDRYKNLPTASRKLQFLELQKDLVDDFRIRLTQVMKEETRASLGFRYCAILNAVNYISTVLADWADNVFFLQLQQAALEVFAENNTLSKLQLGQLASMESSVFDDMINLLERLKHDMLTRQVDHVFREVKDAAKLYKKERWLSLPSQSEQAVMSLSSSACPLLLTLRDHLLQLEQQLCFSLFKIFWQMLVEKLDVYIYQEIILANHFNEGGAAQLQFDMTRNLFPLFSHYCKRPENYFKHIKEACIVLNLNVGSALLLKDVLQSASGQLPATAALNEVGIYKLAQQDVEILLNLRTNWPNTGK
UniProt Q99442, sequence (Q99442 whole entry, looked up): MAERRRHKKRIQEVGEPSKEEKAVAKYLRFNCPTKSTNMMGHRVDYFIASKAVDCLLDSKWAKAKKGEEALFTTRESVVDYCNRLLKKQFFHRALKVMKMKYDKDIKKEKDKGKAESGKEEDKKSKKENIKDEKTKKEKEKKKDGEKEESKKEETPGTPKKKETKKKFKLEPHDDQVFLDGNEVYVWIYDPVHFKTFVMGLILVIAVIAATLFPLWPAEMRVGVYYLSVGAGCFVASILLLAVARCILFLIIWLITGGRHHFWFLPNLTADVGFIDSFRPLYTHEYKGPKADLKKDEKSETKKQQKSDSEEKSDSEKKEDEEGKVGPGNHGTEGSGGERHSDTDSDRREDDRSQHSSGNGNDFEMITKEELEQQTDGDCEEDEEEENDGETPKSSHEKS
UniProt Q9P0K7, sequence (Q9P0K7 whole entry, looked up): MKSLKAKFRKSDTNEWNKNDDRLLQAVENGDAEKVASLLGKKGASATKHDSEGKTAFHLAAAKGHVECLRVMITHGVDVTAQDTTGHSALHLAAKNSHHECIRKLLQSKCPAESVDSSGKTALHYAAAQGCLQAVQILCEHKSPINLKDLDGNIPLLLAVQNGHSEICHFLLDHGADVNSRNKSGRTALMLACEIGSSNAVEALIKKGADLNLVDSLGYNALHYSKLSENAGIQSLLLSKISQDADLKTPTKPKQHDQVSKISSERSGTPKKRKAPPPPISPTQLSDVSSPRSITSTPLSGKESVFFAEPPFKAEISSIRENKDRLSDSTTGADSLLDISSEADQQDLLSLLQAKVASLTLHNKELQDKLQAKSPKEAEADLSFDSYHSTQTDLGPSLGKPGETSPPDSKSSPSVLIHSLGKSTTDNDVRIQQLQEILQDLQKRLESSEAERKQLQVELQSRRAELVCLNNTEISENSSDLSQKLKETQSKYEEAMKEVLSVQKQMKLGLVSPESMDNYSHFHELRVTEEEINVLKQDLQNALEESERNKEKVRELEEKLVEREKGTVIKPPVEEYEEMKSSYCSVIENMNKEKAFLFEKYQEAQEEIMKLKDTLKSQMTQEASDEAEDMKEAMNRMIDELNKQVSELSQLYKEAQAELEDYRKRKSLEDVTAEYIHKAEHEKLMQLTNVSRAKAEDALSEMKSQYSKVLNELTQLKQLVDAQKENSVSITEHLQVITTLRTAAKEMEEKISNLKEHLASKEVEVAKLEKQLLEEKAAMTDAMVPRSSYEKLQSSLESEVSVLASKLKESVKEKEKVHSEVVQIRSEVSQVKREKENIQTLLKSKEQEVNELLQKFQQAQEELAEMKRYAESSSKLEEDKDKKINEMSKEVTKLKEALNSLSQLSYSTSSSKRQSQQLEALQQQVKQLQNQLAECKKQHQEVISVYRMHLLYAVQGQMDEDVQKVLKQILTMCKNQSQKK
UniProt O14730, sequence (O14730 whole entry, looked up): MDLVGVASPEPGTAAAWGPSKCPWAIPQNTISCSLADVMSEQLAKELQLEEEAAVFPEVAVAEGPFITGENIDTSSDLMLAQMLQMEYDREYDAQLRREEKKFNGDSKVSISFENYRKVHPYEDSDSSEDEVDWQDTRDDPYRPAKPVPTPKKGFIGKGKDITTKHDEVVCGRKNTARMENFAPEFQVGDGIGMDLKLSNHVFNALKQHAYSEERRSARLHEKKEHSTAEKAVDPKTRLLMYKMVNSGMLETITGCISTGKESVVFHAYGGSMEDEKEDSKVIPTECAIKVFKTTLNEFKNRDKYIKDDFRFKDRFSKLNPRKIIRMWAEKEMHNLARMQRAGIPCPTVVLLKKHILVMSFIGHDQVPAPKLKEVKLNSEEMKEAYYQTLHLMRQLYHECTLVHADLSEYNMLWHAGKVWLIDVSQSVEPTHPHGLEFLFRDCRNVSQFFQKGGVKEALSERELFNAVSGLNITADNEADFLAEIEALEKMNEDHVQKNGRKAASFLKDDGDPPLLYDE
UniProt Q9Y3Z3, sequence (Q9Y3Z3 whole entry, looked up): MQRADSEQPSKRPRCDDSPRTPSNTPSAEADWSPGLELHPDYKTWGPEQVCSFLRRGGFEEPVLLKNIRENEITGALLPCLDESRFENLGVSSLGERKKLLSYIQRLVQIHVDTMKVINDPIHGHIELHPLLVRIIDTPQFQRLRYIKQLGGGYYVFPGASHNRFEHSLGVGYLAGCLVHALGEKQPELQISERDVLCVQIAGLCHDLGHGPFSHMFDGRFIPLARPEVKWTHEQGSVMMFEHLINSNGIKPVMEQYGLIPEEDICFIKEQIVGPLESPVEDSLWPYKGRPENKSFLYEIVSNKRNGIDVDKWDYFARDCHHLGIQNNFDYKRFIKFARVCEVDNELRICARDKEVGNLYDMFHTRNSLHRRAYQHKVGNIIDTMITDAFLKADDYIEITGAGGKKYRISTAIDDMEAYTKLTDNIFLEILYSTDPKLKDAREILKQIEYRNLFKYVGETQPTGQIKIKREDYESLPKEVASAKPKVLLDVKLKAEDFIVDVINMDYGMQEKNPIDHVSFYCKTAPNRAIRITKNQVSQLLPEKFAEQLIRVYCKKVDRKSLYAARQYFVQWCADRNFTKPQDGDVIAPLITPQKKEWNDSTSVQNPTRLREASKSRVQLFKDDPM
UniProt P40938, sequence (P40938 whole entry, looked up): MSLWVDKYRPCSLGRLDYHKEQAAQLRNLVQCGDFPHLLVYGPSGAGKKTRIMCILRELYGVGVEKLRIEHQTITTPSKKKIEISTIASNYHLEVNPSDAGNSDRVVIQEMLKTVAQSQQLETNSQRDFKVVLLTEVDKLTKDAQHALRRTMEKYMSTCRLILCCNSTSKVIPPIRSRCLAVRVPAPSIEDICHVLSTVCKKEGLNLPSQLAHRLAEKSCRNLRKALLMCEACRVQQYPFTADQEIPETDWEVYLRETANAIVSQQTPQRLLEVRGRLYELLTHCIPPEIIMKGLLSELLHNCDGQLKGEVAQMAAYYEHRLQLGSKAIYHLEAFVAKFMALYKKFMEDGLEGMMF
UniProt O75150, sequence (O75150 whole entry, looked up): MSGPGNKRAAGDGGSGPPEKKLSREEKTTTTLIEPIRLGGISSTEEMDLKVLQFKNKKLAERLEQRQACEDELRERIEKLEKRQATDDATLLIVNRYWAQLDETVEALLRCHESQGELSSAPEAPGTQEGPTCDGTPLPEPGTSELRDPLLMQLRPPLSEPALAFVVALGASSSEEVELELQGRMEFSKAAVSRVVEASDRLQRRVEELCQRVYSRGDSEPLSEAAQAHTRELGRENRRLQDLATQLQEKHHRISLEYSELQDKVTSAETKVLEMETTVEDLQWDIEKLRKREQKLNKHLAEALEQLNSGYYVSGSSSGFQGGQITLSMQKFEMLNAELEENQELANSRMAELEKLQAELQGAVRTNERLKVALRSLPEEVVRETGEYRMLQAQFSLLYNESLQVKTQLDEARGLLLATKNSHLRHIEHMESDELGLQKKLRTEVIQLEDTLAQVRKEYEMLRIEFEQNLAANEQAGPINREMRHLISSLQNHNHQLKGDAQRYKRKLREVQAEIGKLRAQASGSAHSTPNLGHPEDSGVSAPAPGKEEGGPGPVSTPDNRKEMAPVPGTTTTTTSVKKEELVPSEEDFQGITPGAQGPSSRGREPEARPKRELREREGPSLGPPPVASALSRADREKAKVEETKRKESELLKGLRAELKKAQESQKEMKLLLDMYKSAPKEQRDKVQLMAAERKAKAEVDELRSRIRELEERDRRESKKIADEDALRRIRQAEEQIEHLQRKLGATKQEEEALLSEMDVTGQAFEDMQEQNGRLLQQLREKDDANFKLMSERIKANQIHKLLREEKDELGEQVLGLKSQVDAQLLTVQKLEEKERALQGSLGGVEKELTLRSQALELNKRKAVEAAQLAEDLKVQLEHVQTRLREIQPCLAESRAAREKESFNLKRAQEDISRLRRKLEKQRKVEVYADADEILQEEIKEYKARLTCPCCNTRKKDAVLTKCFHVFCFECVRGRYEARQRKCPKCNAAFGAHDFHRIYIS
UniProt Q8IZV5, sequence (Q8IZV5 whole entry, looked up): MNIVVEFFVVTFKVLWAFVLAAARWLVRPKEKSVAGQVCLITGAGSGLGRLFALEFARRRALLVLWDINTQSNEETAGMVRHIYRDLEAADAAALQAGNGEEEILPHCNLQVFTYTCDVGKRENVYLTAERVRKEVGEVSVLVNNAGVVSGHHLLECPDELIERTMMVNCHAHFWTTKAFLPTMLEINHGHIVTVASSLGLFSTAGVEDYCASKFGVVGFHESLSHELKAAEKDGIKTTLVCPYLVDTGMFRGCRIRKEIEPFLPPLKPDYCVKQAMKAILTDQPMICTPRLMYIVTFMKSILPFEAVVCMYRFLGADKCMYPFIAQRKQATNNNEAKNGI

| Target | log2 fold change (lapatinib) | log2 fold change (pictilisib) | log2 fold change (crizotinib) | log2 fold change [1] | log2 fold change (duvelisib) | log2 fold change (gandotinib) | log2 fold change (tozasertib) | log2 fold change (doramapimod) | log2 fold change (bafetinib) | log2 fold change [2] | log2 fold change (nilotinib) | log2 fold change [3] | log2 fold change (dasatinib) | log2 fold change [4] | log2 fold change [5] | log2 fold change (quisinostat) | log2 fold change (tipifarnib) | log2 fold change [6] | log2 fold change [7] | log2 fold change [8] |
| --- | --- | --- | --- | --- | --- | --- | --- | --- | --- | --- | --- | --- | --- | --- | --- | --- | --- | --- | --- | --- |
| RMC1 (UniProt Q96DM3) | -0.036 | -0.011 | -0.013 | -0.029 | 0.024 | -0.051 | -0.056 | 0.012 | -0.062 | 0.035 | 0.027 | 0.005 | 0.008 | -0.002 | 0.003 | -0.02 | -0.057 | 0.035 | -0.007 | 0.036 |
| RPLP0P6 (UniProt Q8NHW5) | 0.003 | 0.033 | -0.013 | 0.014 | 0.016 | -0.013 | -0.005 | 0.001 | 0.274 (active) | 0.034 | 0.01 | -0.027 | 0.018 | 0.001 | 0.026 | -0.049 | -0.02 | 0.002 | 0.005 | -0.016 |
| RANBP6 (UniProt O60518) | -0.007 | -0.005 | -0.125 | -0.067 | 0.019 | -0.01 | 0.012 | 0.039 | 0.016 | 0.148 | 0.039 | -0.036 | -0.002 | -0.071 | 0.049 | -0.063 | -0.072 | 0.055 | 0.062 | -0.06 |
| RNASEL (UniProt Q05823) | -0.034 | -0.076 | -0.04 | -0.011 | 0.007 | -0.068 | -0.014 | -0.007 | -0.018 | -0.013 | -0.034 | 0.035 | -0.014 | -0.013 | 0.02 | -0.06 | -0.016 | 0.042 | 0.026 | -0.064 |
| RCOR3 isoform 3 (UniProt Q9P2K3) | 0.016 | 0.023 | 0.011 | 0.014 | -0.029 | -0.024 | 0.009 | -0.048 | -0.035 | 0.004 | -0.016 | -0.028 | -0.052 | 0.038 | 0.01 | 0.022 | 0.011 | 0.03 | 0.029 | 0.014 |
| SAMHD1 (UniProt Q9Y3Z3) | 0.02 | -0.071 | -0.033 | -0.038 | 0.013 | -0.029 | 0.032 | -0.005 | -0.071 | 0.028 | -0.006 | 0.008 | -0.026 | 0.013 | 0.066 | -0.02 | 0.03 | 0.054 | 0.046 | 0.004 |
| RFC3 (UniProt P40938) | -0.045 | -0.009 | -0.043 | -0.072 | 0.037 | -0.039 | 0.027 | 0.016 | -0.051 | 0.1 | 0 | -0.05 | -0.036 | 0.034 | 0.021 | -0.081 | 0.002 | 0.094 | 0.01 | -0.006 |
| RPN2 (UniProt P04844) | -0.048 | -0.006 | -0.004 | -0.074 | -0.003 | 0.039 | -0.003 | 0 | -0.032 | 0.06 | -0.011 | 0.005 | -0.008 | -0.013 | -0.006 | 0.049 | -0.015 | -0.001 | 0.011 | -0.003 |
| SEC62 (UniProt Q99442) | 0.028 | -0.029 | 0.011 | 0.231 | 0 | -0.07 | -0.024 | 0.002 | 0.029 | -0.072 | 0.013 | -0.032 | 0.01 | -0.038 | -0.011 | 0.083 | -0.055 | -0.045 | -0.007 | -0.01 |
| RPS29 (UniProt P62273) | -0.024 | 0.03 | 0.054 | 0.793 (active) | -0.02 | -0.202 | -0.128 | -0.105 | 0.205 | -0.315 | 0.117 | 0.072 | 0.22 | 0.061 | 0.112 | 0.361 | 0.094 | -0.116 | -0.024 | -0.068 |
| RIOK3 (UniProt O14730) | 0.026 | -0.032 | -0.031 | 0.021 | -0.007 | -0.009 | -0.008 | 0.036 | -0.021 | 0.008 | 0.017 | -0.027 | -0.05 | -0.076 | 0.002 | -0.063 | 0.008 | 0.01 | 0.009 | 0.014 |
| RAI14 isoform 2 (UniProt Q9P0K7) | -0.026 | -0.007 | -0.014 | 0 | -0.025 | -0.051 | 0.009 | 0 | -0.029 | 0.002 | -0.004 | -0.006 | -0.003 | -0.05 | 0.013 | -0.023 | -0.036 | -0.02 | 0.012 | -0.013 |
| RNF40 (UniProt O75150) | -0.019 | -0.005 | -0.01 | -0.011 | -0.001 | -0.048 | -0.002 | 0.002 | 0.01 | 0.03 | -0.022 | 0.009 | -0.012 | 0.003 | 0.031 | -0.029 | 0.003 | 0.031 | 0.009 | -0.012 |
| RINT1 (UniProt Q6NUQ1) | -0.069 | -0.065 | -0.06 | -0.058 | 0.046 | -0.039 | 0.025 | 0.069 | -0.058 | 0.132 | 0.043 | 0.075 | -0.115 | 0.028 | 0.012 | -0.029 | -0.044 | 0.071 | 0.001 | -0.014 |
| RDH10 (UniProt Q8IZV5) | 0.004 | -0.035 | 0.062 | -0.039 | 0.022 | 0.055 | -0.032 | -0.012 | 0.001 | 0.043 | -0.004 | 0.011 | 0.132 | 0.026 | -0.022 | 0.05 | 0.042 | -0.002 | -0.084 | 0.073 |
| RASA3 (UniProt Q14644) | 0.08 | -0.044 | -0.061 | -0.049 | 0.103 | -0.026 | -0.017 | -0.005 | -0.198 | 0.005 | 0.065 | -0.014 | -0.144 | 0.039 | 0.109 | 0.062 | 0.009 | 0.011 | 0.012 | 0.089 |
